{
  "source": "ChEMBL document CHEMBL4513216",
  "about": "“Probing the Open Global Health Chemical Diversity Library for Multistage-Active Starting Points for Next-Generation Antimalarials” (ACS Infect Dis, 2020)",
  "note": "Hit rate of the full screen: of about 69,000 compounds, about 8,600 (12%) showed an effect of 50% or more. The full list was thinned out, with strong results kept by preference.",
  "data": [
    {"system": "Plasmodium berghei", "experiment": "Screen against P. berghei liver stage (PbLuc), transformed with Luciferase, at 10uM", "type": "functional, HepG2", "conditions": "tested at 10 uM", "units": {"INHIBITION": "%"}, "values": [
      {"smiles": "CCc1nnsc1C(=O)N1CCCN(Cc2ccc(F)cc2)CC1", "INHIBITION": -0.219},
      {"smiles": "Cc1noc(CCCC(=O)N(CCC(=O)O)Cc2ccc(F)c(F)c2)n1", "INHIBITION": -13},
      {"smiles": "O=C(COc1ccc(-n2cccn2)nn1)N1CCCC1", "INHIBITION": -66.4},
      {"smiles": "O=C(NCCCNC(=O)c1cccc(O)c1)Nc1ccc(Cl)cc1", "INHIBITION": 45.5},
      {"smiles": "Cc1ccccc1C(C(=O)NCc1nc(-c2ncccn2)no1)N(C)C", "note": "(stereo not drawn)", "INHIBITION": -24.9},
      {"smiles": "N#Cc1ccc(C(=O)N(Cc2ccncc2)C2CC2)cc1", "INHIBITION": -19.4},
      {"smiles": "CCO[C@H]1CN(C)C[C@@H]1NC(=O)c1cc(C)nc2c(C)cccc12", "INHIBITION": 24.3},
      {"smiles": "CC(C)(NS(C)(=O)=O)c1nc(-c2cccc(Cl)c2)no1", "INHIBITION": -4.83},
      {"smiles": "O=C(COc1ccccc1)NS(=O)(=O)Cc1ccccc1", "INHIBITION": 11.8},
      {"smiles": "Cc1n[nH]c(SCC(=O)NC(c2ccncc2)C(C)C)n1", "note": "(stereo not drawn)", "INHIBITION": 50.1},
      {"smiles": "COc1cccc(Cc2nc3c([nH]2)CC(C)(C)CNC3=O)c1OC", "INHIBITION": 55.5},
      {"smiles": "Fc1ccc(C(CNc2ccncn2)N2CCCCC2)cc1", "note": "(stereo not drawn)", "INHIBITION": 5.03},
      {"smiles": "CN(Cc1nnc2n1CCC2)C(=O)c1ccc2c(c1)OCCO2", "INHIBITION": -2.53},
      {"smiles": "CN(c1ncc(S(N)(=O)=O)s1)C1CCc2ccccc2C1", "note": "(stereo not drawn)", "INHIBITION": 65.6},
      {"smiles": "COc1cc(CNc2cnn(CC(F)F)c2)ccc1O", "INHIBITION": 21.9},
      {"smiles": "Cc1ccc(C)c(C(=O)NC2CCC(N3C(=O)CCC3=O)CC2)c1", "note": "(stereo not drawn)", "INHIBITION": -56.4},
      {"smiles": "Cc1cnn(C2CN(CC(=O)NCCCc3ccccc3)C2)c1", "INHIBITION": 56.6},
      {"smiles": "Cn1cccc1C(=O)N1CC[C@H]2C[C@@H](c3ccncn3)O[C@@H]2C1", "INHIBITION": 41.5},
      {"smiles": "CN(C)[C@H]1CN(C(=O)CCc2cccc(F)c2)C[C@@H]1C1CC1", "INHIBITION": 30.9},
      {"smiles": "CC(C)CNC(=O)N1CC[C@@H]2CN(Cc3cccnc3)S(=O)(=O)[C@@H]2CC1", "INHIBITION": 32.1},
      {"smiles": "CC(C)c1cc(NCc2csc(C(C)C)n2)nc(N)n1", "INHIBITION": 58},
      {"smiles": "CN(C)CCN1CCOC2(CCN(c3nccs3)CC2)c2ccccc21", "INHIBITION": 58.5},
      {"smiles": "COc1cccc(CCCNC(=O)N2CCC(O)(C(F)(F)F)C2)c1", "note": "(stereo not drawn)", "INHIBITION": 41.4},
      {"smiles": "CC(C)OCc1ccc(CNc2cncc(-n3cccn3)n2)cc1", "INHIBITION": 80.6},
      {"smiles": "CC(C)CCN1C(=O)C2(NC(=O)c3ccccc3O2)c2ccccc21", "note": "(stereo not drawn)", "INHIBITION": 55.1},
      {"smiles": "CCOCc1ccc(CNC2=NCCCN2)cc1", "INHIBITION": 47.1},
      {"smiles": "COCCOCC(=O)N1CCC2(CCCN(C3CCOCC3)C2=O)C1", "note": "(stereo not drawn)", "INHIBITION": -7.7},
      {"smiles": "CCn1cc2c(n1)C(COCC1CC1)CN(C(=O)c1ccco1)C2", "note": "(stereo not drawn)", "INHIBITION": -78.9},
      {"smiles": "COCC(=O)N1C[C@@H](OCc2cccnc2)[C@H]2OCCC[C@@H]21", "INHIBITION": 26.5},
      {"smiles": "O=C(NC1CCOCC1)c1cccc(C2CCCNC2)c1", "note": "(stereo not drawn)", "INHIBITION": 27.7},
      {"smiles": "CN(C)c1ncc(-c2cccc(C(N)=O)c2)c(C2CNCCO2)n1", "note": "(stereo not drawn)", "INHIBITION": 17.3},
      {"smiles": "N#CC1(NC(=O)c2ccc(F)c(Br)c2)CCSC1", "note": "(stereo not drawn)", "INHIBITION": 51.8},
      {"smiles": "O=C(C[S+]([O-])Cc1cccc(C(F)(F)F)c1)NC1CCCC1", "note": "(stereo not drawn)", "INHIBITION": 21.9},
      {"smiles": "CNc1nc(C2CCN(C(=O)CC3CCCC3)C2)nc2c1CN(C)CC2", "note": "(stereo not drawn)", "INHIBITION": 67.7},
      {"smiles": "CS(=O)(=O)N1CCC2(CC1)CC(CC(=O)NCC1CC1)c1ccccc12", "note": "(stereo not drawn)", "INHIBITION": 3.69},
      {"smiles": "CCc1ccc(-c2cn3c(C(=O)NCC(C)C(=O)NC)csc3n2)cc1", "note": "(stereo not drawn)", "INHIBITION": -147},
      {"smiles": "COCCC(=O)NCCn1nc(C2CCNC2)c2cccnc21", "note": "(stereo not drawn)", "INHIBITION": 5.11},
      {"smiles": "CCCc1cnc(C)nc1N1CCC(F)(F)CC1", "INHIBITION": -40.6},
      {"smiles": "CCN(CC1CCCO1)S(=O)(=O)N1CCCCCC1", "note": "(stereo not drawn)", "INHIBITION": -9.21},
      {"smiles": "NC(=O)Nc1cccc(Oc2ccccn2)c1", "INHIBITION": -1.58},
      {"smiles": "CCN(Cc1ccccc1)C1CCN(c2cc(C)nn2C)C1=O", "note": "(stereo not drawn)", "INHIBITION": 57.2},
      {"smiles": "CCN(CC1CCCO1)C(=O)NCCNC(=O)c1ccccc1F", "note": "(stereo not drawn)", "INHIBITION": 34.5},
      {"smiles": "CCOc1cc(=O)n2c(c1C(=O)OCc1cccc(C)c1)CCCC2", "INHIBITION": 43.8},
      {"smiles": "Cc1nc(C(=O)N[C@H]2COC[C@@H]2N2CCCCC2)cs1", "INHIBITION": 11.3},
      {"smiles": "CC1CCCCN1C(=O)c1nc2c(n1C(C)C)CCN(C(=O)C1CC1)C2", "note": "(stereo not drawn)", "INHIBITION": -0.554},
      {"smiles": "Cc1c(S(=O)(=O)NCC(C)Cn2cc(Cl)cn2)cnn1C", "note": "(stereo not drawn)", "INHIBITION": 35.8},
      {"smiles": "O=S(=O)(c1cccs1)N1Cc2nc(COCC3CC3)oc2C1", "INHIBITION": 30.3},
      {"smiles": "CCS(=O)(=O)N1CCc2c(COCCN(C)C)cncc2C1", "INHIBITION": 24},
      {"smiles": "CC(C)c1nc(C2CCCN2CCN2CCCCC2)no1", "note": "(stereo not drawn)", "INHIBITION": -0.55},
      {"smiles": "Cn1c2ncccc2c(=O)n1CC(=O)NCCC1=CCCCC1", "INHIBITION": 66.8},
      {"smiles": "COc1ccc(CN2C[C@@H]3CN(Cc4ccncc4)C[C@@H]3C2=O)cc1", "INHIBITION": -2.35},
      {"smiles": "Cc1cc(C)n(CC2CCCN2C(=O)c2cccn3ccnc23)n1", "note": "(stereo not drawn)", "INHIBITION": 15.32},
      {"smiles": "CC(=O)NCCNC(=O)C1(N2CCCCC2)Cc2ccccc2C1", "INHIBITION": -46.4}
    ]}
  ]
}
